# “And” between values parts separate entries of the source, which are not always exact repeats. Equal entries are not always repeated. Results filed as inconclusive are left out. The source made the active and inactive calls.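 The calls were made as follows, unless noted: active = normalized viability below 100% at a tested concentration; inactive = the rest.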
# Legend:
# [1] = viability loss in pontine glioma line – cell-based, SU-DIPG-XXV, MIPE5.0, CellTiter-Glo, qHTS, dose response (AID 1347065; cut-off not given, nearly all actives have AC50 up to about 26 µM;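 also: cells exposed to compound for 48 hours before ATP readout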); conditions: CellTiter-Glo ATP luminescence
# [2] = SU-DIPG-VI glioma cell viability, MIPE4.0 library, CellTiter-Glo luminescence, qHTS (AID 1347066; cut-off not given, nearly all actives have AC50 up to about 30 µM;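 also: cells exposed to compound for 48 hours before readout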); conditions: CellTiter-Glo ATP luminescence
# [3] = JHH-DIPG-1 glioma cell viability, MIPE5.0 library, CellTiter-Glo luminescence, qHTS (AID 1347067; cut-off not given, nearly all actives have AC50 up to about 26 µM;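 also: cells exposed to compound for 48 hours before readout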); conditions: JHH-DIPG-1 glioma viability, CellTiter-Glo ATP luminescence
# [4] = SU-DIPG-XXV glioma cell viability, MIPE5.0 library, qHTS (AID 1347068; cut-off not given, nearly all actives have IC50 up to about 30 µM;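 as to IC50: cells exposed to compound for 48 hours before viability readout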)
# [5] = phospholipid biosynthesis inhibitors in animal cells, primary screen, cell-based, LOPAC library, screen 4 (AID 1347384; call rule not given here); conditions: phospholipid biosynthesis inhibition screen, at 10 µM
# [6] = target: NAD(+) hydrolase SARM1 (Homo sapiens) (UniProt Q6SZW1); test: SARM1 TIR NADase inhibitors, cell lysate, NAD-Glo luminescence (AID 1508614;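 active = compound whose remaining NAD level is above about 45 nM, limit read from the data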;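 also: higher remaining NAD means stronger inhibition of SARM1 NADase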); conditions: SAM-TIR HEK293T lysate NADase, at 1 µM, stronger effect = higher value
# Chain of NAD(+) hydrolase SARM1 (Homo sapiens) (Q6SZW1 whole entry, looked up): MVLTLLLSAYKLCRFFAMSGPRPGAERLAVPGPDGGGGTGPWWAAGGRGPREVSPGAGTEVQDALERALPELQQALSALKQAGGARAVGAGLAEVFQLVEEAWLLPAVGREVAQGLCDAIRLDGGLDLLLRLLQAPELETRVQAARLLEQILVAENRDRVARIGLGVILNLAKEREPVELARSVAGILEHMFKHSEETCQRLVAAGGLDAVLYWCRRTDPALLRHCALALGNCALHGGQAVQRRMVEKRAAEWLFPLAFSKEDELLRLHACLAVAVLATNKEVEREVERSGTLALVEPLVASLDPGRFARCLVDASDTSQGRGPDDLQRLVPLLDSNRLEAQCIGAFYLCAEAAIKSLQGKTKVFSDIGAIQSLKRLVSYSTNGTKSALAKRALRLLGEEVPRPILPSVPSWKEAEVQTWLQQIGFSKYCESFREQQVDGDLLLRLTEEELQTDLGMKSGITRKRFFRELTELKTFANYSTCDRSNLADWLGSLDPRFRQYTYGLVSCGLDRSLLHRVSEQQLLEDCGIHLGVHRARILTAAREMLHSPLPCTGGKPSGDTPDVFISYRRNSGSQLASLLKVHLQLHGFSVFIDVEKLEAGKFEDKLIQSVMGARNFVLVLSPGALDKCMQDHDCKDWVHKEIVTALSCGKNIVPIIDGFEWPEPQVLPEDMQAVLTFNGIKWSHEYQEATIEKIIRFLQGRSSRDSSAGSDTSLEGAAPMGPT
# [7] = LFS_MB_P medulloblastoma growth inhibition, cell-based, chromothripsis tumors, cisplatin or BGB combos (AID 1671449; in the data active = inhibition above about 80%;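 also: cells exposed for 96 hours; 0% = vehicle DMSO and 100% = killing by high DMSO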); conditions: LFS_MB_P medulloblastoma cells
# [8] = HDN33 neuroblastoma growth inhibition, cell-based, chromothripsis tumors, cisplatin or BGB combos (AID 1671450; in the data active = inhibition above about 80%;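 also: cells exposed to compound for four days; 0% = vehicle DMSO and 100% = cell killing by high DMSO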); conditions: HDN33 neuroblastoma cells, stronger effect = higher value
# [9] = ICB984 medulloblastoma cell growth inhibition, synergistic combos for chromothripsis tumors, cisplatin or BGB combos (AID 1671451; call rule not given here;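 also: cells exposed for 96 hours before readout; 0% = vehicle DMSO and 100% = killing by high DMSO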); conditions: ICB984 medulloblastoma cells, drug combinations, stronger effect = higher value
# [10] = LFS_MB_1R medulloblastoma cell growth inhibition, synergistic combos for chromothripsis tumors, cisplatin or BGB combos (AID 1671452; in the data active = inhibition above about 80%;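 also: cells exposed for 96 hours before readout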); conditions: LFS_MB_1R medulloblastoma cells, stronger effect = higher value
# [11] = HTB85 osteosarcoma cell growth inhibition, synergistic combos for chromothripsis tumors, BGB or cisplatin IC20 combos (AID 1671453; in the data active = inhibition above about 80%;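 also: cells exposed for 96 hours before readout; 0% = vehicle DMSO and 100% = high DMSO killing control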); conditions: HTB85 osteosarcoma cells, drug combinations, stronger effect = higher value
# [12] = CRL2098 osteosarcoma cell growth inhibition, synergistic combos for chromothripsis tumors, BGB or cisplatin IC20 combos (AID 1671454; in the data active = inhibition above about 80%;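 also: cells exposed for 96 h before readout; 0% = vehicle DMSO and 100% = killing by high DMSO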); conditions: CRL2098 osteosarcoma cells, drug combinations, stronger effect = higher value
# [13] = HD-MB03 medulloblastoma cell growth inhibition, synergistic combos for chromothripsis tumors, BGB or cisplatin IC20 combos (AID 1671455; in the data active = inhibition above about 83%;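 also: 0% = vehicle DMSO and 100% = high DMSO as cytotoxic control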); conditions: HD-MB03 medulloblastoma cells, stronger effect = higher value
# [14] = modifiers of HSF1 nuclear foci, imaging, Selleck Cancer Library (AID 1347162; in the data active = plate-normalised HSF1 focus index below about 0.46); conditions: human cells, at 10 µM; SSMD: measured here: HSF1 foci SSMD mean; cell count: measured here: cell number; plate-normalised HSF1 focus index: stronger effect = lower value
# [15] = ovarian cancer cell viability with rucaparib, profiling panel, oncology-focused library, rucaparib conditional (AID 1508598); conditions: patient-derived ovarian cancer cells, CellTiter-Glo viability, 144 h, stronger effect = lower value
# [16] = target: Mitogen-activated protein kinase 7 (Homo sapiens) (UniProt Q13164); test: ERK5 transactivation activators in reporter cells, primary screen, cell-based, HTS (AID 1508626;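 active = luciferase signal above three times the same-plate solvent-only control wells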;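 also: luciferase driven by Gal4-ERK5 fusion binding five Gal4 sites before minimal TATA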); conditions: HeLa Gal4-ERK5 transactivation, 18 h, at 5 µM, stronger effect = higher value
# Chain of Mitogen-activated protein kinase 7 (Homo sapiens) (Q13164 whole entry, looked up, the tested form may be a part): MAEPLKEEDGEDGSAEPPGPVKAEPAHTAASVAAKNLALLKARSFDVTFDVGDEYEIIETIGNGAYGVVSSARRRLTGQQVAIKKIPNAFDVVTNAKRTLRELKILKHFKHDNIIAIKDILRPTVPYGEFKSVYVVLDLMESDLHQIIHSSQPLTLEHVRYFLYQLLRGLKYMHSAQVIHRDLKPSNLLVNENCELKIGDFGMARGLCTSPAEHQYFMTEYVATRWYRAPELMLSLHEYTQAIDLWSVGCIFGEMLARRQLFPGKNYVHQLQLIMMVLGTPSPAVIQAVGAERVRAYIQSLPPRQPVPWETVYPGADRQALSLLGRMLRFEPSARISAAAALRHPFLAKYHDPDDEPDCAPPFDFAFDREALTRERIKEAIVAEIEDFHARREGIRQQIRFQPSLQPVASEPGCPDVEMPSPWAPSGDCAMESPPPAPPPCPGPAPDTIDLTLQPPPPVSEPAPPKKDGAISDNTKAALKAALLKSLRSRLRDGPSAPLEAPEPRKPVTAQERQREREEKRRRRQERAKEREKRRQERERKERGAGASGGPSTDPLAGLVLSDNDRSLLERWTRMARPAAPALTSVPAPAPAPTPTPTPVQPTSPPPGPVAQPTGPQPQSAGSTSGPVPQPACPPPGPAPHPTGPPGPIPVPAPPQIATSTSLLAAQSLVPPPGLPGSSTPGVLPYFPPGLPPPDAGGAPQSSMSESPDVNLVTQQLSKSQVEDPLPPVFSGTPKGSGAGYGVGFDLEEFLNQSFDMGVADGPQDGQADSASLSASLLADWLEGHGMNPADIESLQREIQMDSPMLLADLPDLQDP
# [17] = viability rescue of complex I mutant cybrids, primary screen, cell-based, galactose medium, ATP luminescence (AID 1645843;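 active = z-score of at least 1.8 in each of two replicates, scored against plate mean and spread of sample wells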;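 also: positive z means more ATP and so rescue of galactose-driven cybrid death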); conditions: complex I mutant cybrid cells, 72 h, stronger effect = higher value
# [18] = measured here: combination with BGB IC40, at 0.05 µM
compound,measurement,setting,value
Nc1nc2c(ncn2COC(CO)CO)c(=O)[nH]1,outcome,[1],inactive
same,outcome,[2],inactive
same,outcome,[3],inactive
same,outcome,[4],inactive
same,outcome,[5],inactive
same,remaining NAD,[6],10 nM (inactive)
same,inhibition,"[7]; at 0.5 µM, stronger effect = higher value",-14.4% (inactive)
same,inhibition,"[7]; measured here: combination with BGB IC20, at 0.005 µM",-4.12%
same,inhibition,"[7]; measured here: combination with BGB IC40, at 0.005 µM",-22.8%
same,inhibition,[7]; [18],1.72%
same,inhibition,"[7]; measured here: combination with cisplatin, at 0.5 µM, stronger effect = higher value",-35.5%
same,inhibition,"[7]; measured here: combination with cisplatin, at 5 µM, stronger effect = higher value",126%
same,inhibition,"[8]; BGB combo, at 5 µM",30.5%
same,inhibition,[8]; at 0.5 µM,-5.69% (inactive)
same,inhibition,"[8]; cisplatin combo, at 5 µM",55%
same,inhibition,"[8]; measured here: with BGB IC20 combination, at 0.5 µM",-10.7%
same,inhibition,"[8]; measured here: with cisplatin IC20 combination, at 0.5 µM",0.325%
same,inhibition,"[8]; single agent, at 5 µM",66%
same,inhibition,"[9]; BGB IC20 combo, at 0.005 µM",-34.3%
same,inhibition,"[9]; BGB IC40 combo, at 0.005 µM",-7.26%
same,inhibition,"[9]; BGB IC40 combo, at 0.05 µM",96.7%
same,inhibition,[9]; at 0.5 µM,-23.8% (inactive)
same,inhibition,"[9]; cisplatin combo, at 0.05 µM",96.7%
same,inhibition,"[9]; cisplatin combo, at 0.5 µM",-39.7%
same,inhibition,"[9]; cisplatin combo, at 5 µM",-4.59%
same,inhibition,"[9]; measured here: 5 uM single agent, at 5 µM",-6.09%
same,inhibition,[10]; at 0.5 µM,26.9% (inactive)
same,inhibition,[10]; [18],-58.1%
same,inhibition,"[10]; measured here: combination with cisplatin, at 0.5 µM",61.8%
same,inhibition,"[10]; measured here: combination with cisplatin, at 5 µM",106%
same,inhibition,[11]; at 0.5 µM,-13.4% (inactive)
same,inhibition,"[11]; measured here: with BGB IC20, at 0.5 µM",-37.4%
same,inhibition,"[11]; measured here: with BGB IC20, at 5 µM",32.5%
same,inhibition,"[11]; measured here: with cisplatin IC20, at 0.5 µM",-11.6%
same,inhibition,"[11]; measured here: with cisplatin IC20, at 5 µM",68.7%
same,inhibition,"[11]; single agent, at 5 µM",71%
same,inhibition,[12]; at 0.5 µM,2.15% (inactive)
same,inhibition,"[12]; measured here: combination with BGB at IC20, at 0.5 µM",2.66%
same,inhibition,"[12]; measured here: combination with cisplatin at IC20, at 0.5 µM",0.146%
same,inhibition,[13]; at 0.5 µM,-7.18% (inactive)
same,inhibition,"[13]; measured here: combo with BGB at IC20, at 0.5 µM",-5.76%
same,inhibition,"[13]; measured here: combo with cisplatin at IC20, at 0.5 µM",-11.1%
Cc1cc2c(C(C)C)c(O)c(O)c(C=O)c2c(O)c1-c1c(C)cc2c(C(C)C)c(O)c(O)c(C=O)c2c1O,AC50,[1],7.42 µM (active)
same,AC50,[2],8.33 µM (active)
same,AC50,[3],2.95 µM (active)
same,IC50,[4],23.5 µM (active)
same,SSMD,[14],-10.3
same,cell count,[14],5460
same,plate-normalised HSF1 focus index,[14],0.468 (active)
same,outcome,[5],inactive
same,viability,"[15]; at 0.000305 µM, OCI-C5x cells, with rucaparib 10 µM, 100% = cells with rucaparib alone",113% (inactive)
same,viability,"[15]; at 0.000305 µM, OCI-C5x cells, without rucaparib",130% (inactive)
same,viability,"[15]; at 0.000305 µM, OCI-P5x cells, with rucaparib 20 µM, 100% = cells with rucaparib alone",95.4% (active)
same,viability,"[15]; at 0.000305 µM, OCI-P5x cells, without rucaparib",103% (inactive)
same,viability,"[15]; at 0.00122 µM, OCI-C5x cells, with rucaparib 10 µM, 100% = cells with rucaparib alone",115% (inactive)
same,viability,"[15]; at 0.00122 µM, OCI-C5x cells, without rucaparib",120% (inactive)
same,viability,"[15]; at 0.00122 µM, OCI-P5x cells, with rucaparib 20 µM, 100% = cells with rucaparib alone",95.6% (active)
same,viability,"[15]; at 0.00122 µM, OCI-P5x cells, without rucaparib",104% (inactive)
same,viability,"[15]; at 0.00488 µM, OCI-C5x cells, with rucaparib 10 µM, 100% = cells with rucaparib alone",119% (inactive)
same,viability,"[15]; at 0.00488 µM, OCI-C5x cells, without rucaparib",131% (inactive)
same,viability,"[15]; at 0.00488 µM, OCI-P5x cells, with rucaparib 20 µM, 100% = cells with rucaparib alone",96.5% (active)
same,viability,"[15]; at 0.00488 µM, OCI-P5x cells, without rucaparib",108% (inactive)
same,viability,"[15]; at 0.0195 µM, OCI-C5x cells, with rucaparib 10 µM, 100% = cells with rucaparib alone",113% (inactive)
same,viability,"[15]; at 0.0195 µM, OCI-C5x cells, without rucaparib",134% (inactive)
same,viability,"[15]; at 0.0195 µM, OCI-P5x cells, with rucaparib 20 µM, 100% = cells with rucaparib alone",101% (inactive)
same,viability,"[15]; at 0.0195 µM, OCI-P5x cells, without rucaparib",112% (inactive)
same,viability,"[15]; at 0.0781 µM, OCI-C5x cells, with rucaparib 10 µM, 100% = cells with rucaparib alone",110% (inactive)
same,viability,"[15]; at 0.0781 µM, OCI-C5x cells, without rucaparib",123% (inactive)
same,viability,"[15]; at 0.0781 µM, OCI-P5x cells, with rucaparib 20 µM, 100% = cells with rucaparib alone",108% (inactive)
same,viability,"[15]; at 0.0781 µM, OCI-P5x cells, without rucaparib",116% (inactive)
same,viability,"[15]; at 0.313 µM, OCI-C5x cells, with rucaparib 10 µM, 100% = cells with rucaparib alone",128% (inactive)
same,viability,"[15]; at 0.313 µM, OCI-C5x cells, without rucaparib",144% (inactive)
same,viability,"[15]; at 0.313 µM, OCI-P5x cells, with rucaparib 20 µM, 100% = cells with rucaparib alone",107% (inactive)
same,viability,"[15]; at 0.313 µM, OCI-P5x cells, without rucaparib",113% (inactive)
same,viability,"[15]; at 1.25 µM, OCI-C5x cells, with rucaparib 10 µM, 100% = cells with rucaparib alone",110% (inactive)
same,viability,"[15]; at 1.25 µM, OCI-C5x cells, without rucaparib",148% (inactive)
same,viability,"[15]; at 1.25 µM, OCI-P5x cells, with rucaparib 20 µM, 100% = cells with rucaparib alone",95.9% (active)
same,viability,"[15]; at 1.25 µM, OCI-P5x cells, without rucaparib",110% (inactive)
same,viability,"[15]; at 5 µM, OCI-C5x cells, with rucaparib 10 µM, 100% = cells with rucaparib alone",130% (inactive)
same,viability,"[15]; at 5 µM, OCI-C5x cells, without rucaparib",156% (inactive)
same,viability,"[15]; at 5 µM, OCI-P5x cells, with rucaparib 20 µM, 100% = cells with rucaparib alone",89.5% (active)
same,viability,"[15]; at 5 µM, OCI-P5x cells, without rucaparib",106% (inactive)
same,luciferase signal,[16],28 AU (inactive)
same,z-score,[17],-1.29 (inactive) and -0.705 (inactive)
